Compound activity as filed in PubChem BioAssay.
Compounds with a hit are over-represented: about 13% of the library has one in this group of screens.
HCV inh – HCV inhibition | Huh7.5.1 HCVcc-Cre infection, luciferase reporter, 44 h | Potency, µM (top dose mostly 41.8 µM), for the others: at the highest dose activity change, negative = inhibition, most hits filed as inhibitors | actives 3.4% (n = 340,000) | AID 651820; also: potency is read from the fitted curve at half-maximal effect
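Reporter virus HCVcc-Cre (~0.5 moi) infects cells exposed to compound; seeding density 1,000 cells/well with 4 h settling beforehand. Luminescence, 15 sec read, taken 44 h post-infection following a 15 min RT substrate incubation.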
Pf growth 96h – P. falciparum growth inhibition at 96 hours; AID 504834; P. falciparum luciferase reporter growth, 96 h; Potency, µM (highest dose often 28.7 µM), inactives show at the top dose activity change, negative = inhibition, usual class: inhibitors; actives 6.9% (n = 320,000); also: potency is read from the fitted curve at half-maximal effect
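P. falciparum expressing integrated firefly luciferase grown in erythrocytes (2% hematocrit, 0.05% parasitemia final) with compounds for 96 hours at 37 C, 5% CO2. Growth inhibition read as loss of luminescence after adding luciferase detection reagent.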
HCMV antiviral – human cytomegalovirus inhibition | HFF cells, HCMV-luciferase reporter, 72 h; stronger effect = lower value | activity change, negative = inhibition, % at 57.5 µM | actives 4.5% (n = 410,000) | AID 1259415; in the data active = activity change below about -60%; inconclusive = no clear call, values can overlap the other calls; inactive = above about -39%
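Luciferase read-out from HCMV-luciferase-infected HFFs (MOI 1 PFU/cell) 72 h post infection at 37C; compounds added after 16 h cell attachment; activity normalized between buffer-only basal and Salinomycin (10uM) inhibitor controls.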
Pf growth 48h – inhibits P. falciparum growth in the first generation, 48 h. P. falciparum luciferase growth in erythrocytes, 48 h. Potency, µM (top dose mostly 28.7 µM), inactives show at the top dose activity change, negative = inhibition, hits mostly inhibitors. actives 5.9% (n = 310,000); also: potency is read from the fitted curve at half-maximal effect
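Parasite viability was followed by luminescence of a genomically integrated firefly luciferase. Cultures held 0.1% parasitemia at 2% hematocrit (final), incubated under 5% CO2 at 37 C.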
The depositor's hits bear a star. Unless noted, calls follow the shape of the dose curve; as a rule, active = well fitted inhibition curve with a large enough effect; inconclusive = small, poorly fitted or top-dose-only effect, or another doubt; inactive = no such curve, though single readings can be large or run the other way. % is scaled to controls: 0 for no effect and ±100 for the full control effect.

Screening O=C(N/N=C/c1cn(-c2cccs2)nc1-c1ccccc1)c1ccccc1Br returned HCV inh 7.1µM*, Pf growth 96h inconclusive, HCMV antiviral 38 and Pf growth 48h 11%.
`Oc1ccc(/C=N/NC(=S)Nc2cccnc2)c(O)c1` gave HCV inh inconclusive, Pf growth 96h 0%, HCMV antiviral 68 and Pf growth 48h 6.6µM*.
For COc1ccc(Cn2c(=O)c3oc4ccccc4c3n(CC(=O)Nc3c(C)cccc3C)c2=O)cc1 the results were HCMV antiviral -10.
Screening COc1ccc2c(c1)CC/C=C(/c1ccccc1)CCO2 returned HCMV antiviral -8.
For O=C(NCC1(N2CCOCC2)CCCCC1)c1ccc(Cl)c(S(=O)(=O)NCc2ccco2)c1 the results were HCV inh -6%, Pf growth 96h 26%, HCMV antiviral -19 and Pf growth 48h 6.6µM*.
COc1cc2c(cc1OC)CN(C1CCCN(Cc3cc(Cl)ccc3O)C1)CC2 (configuration not stated) was read as HCV inh -14%, Pf growth 96h 9.3µM*, HCMV antiviral -27 and Pf growth 48h inconclusive.
For NC(=O)c1nn2c(C(F)(F)F)cc(-c3ccc(Br)cc3)nc2c1Cl the results were HCMV antiviral 31.
COc1cc(NC(=O)c2ccnc(N)c2)cc(C(=O)Nc2cccc(C(F)(F)F)c2)c1 was read as HCV inh -26%, Pf growth 96h 1.9µM*, HCMV antiviral 21 and Pf growth 48h 2.1µM*.
For COC(=O)Cc1c(C)c2cc3c(c(C)c2oc1=O)OCN(CCc1ccc(OC)cc1)C3 the results were HCMV antiviral -6.
`CN1CCN(c2ccc(-c3cc(O)c4ncccc4c3)cc2)CC1` gave Pf growth 96h 2.6µM* and Pf growth 48h 2.6µM*.
c1ccc(C(c2ccccc2)N2CCN(C(c3ccccn3)c3nnnn3C3CCCC3)CC2)cc1 (configuration not stated) was read as HCV inh inconclusive, Pf growth 96h 4.7µM* and Pf growth 48h -12%.
For C=C(C)COc1ccc(-c2ncncc2-c2ccc(Br)cc2)c(O)c1 the results were HCV inh inconclusive, Pf growth 96h 2.3µM*, HCMV antiviral inconclusive and Pf growth 48h 1.9µM*.
`Cc1ccc(CNC(=O)c2c(-c3ccccc3Cl)noc2C)o1` gave HCMV antiviral -4.
For Cc1nn2c(N3CCOCC3)cc(C(C)C)nc2c1-c1ccccc1 the results were HCV inh inconclusive, Pf growth 96h -10%, HCMV antiviral -31 and Pf growth 48h -10%.
Cc1cc(C)c(O)c(-c2cc(C(=O)NCc3ccccc3)[nH]n2)c1 was read as HCV inh inconclusive, Pf growth 96h inconclusive and HCMV antiviral -8.
For Cc1cccc(NC(=O)c2oc3ccccc3c2NC(=O)Cc2coc3cc(C)cc(C)c23)c1 the results were HCMV antiviral -4.
`COc1ccc(CN(C)CC(=O)Nc2sc3c(c2C#N)CCC3)cc1OC` gave HCV inh 11µM*, Pf growth 96h -24%, HCMV antiviral 10 and Pf growth 48h -11%.
`Cc1cc(NC(=O)CN(c2cccc(C)c2C)S(=O)(=O)c2ccccc2)ccc1Br` gave HCMV antiviral -68*.
`COc1cc2c(cc1OC)CN(C(=O)CC1CC3CCC1C3)CC2` (configuration not stated) gave HCV inh -22%, Pf growth 96h 2.6µM*, HCMV antiviral -18 and Pf growth 48h inconclusive.
COc1ccc(-c2noc(-c3ccc(NCc4ccco4)c([N+](=O)[O-])c3)n2)cc1OC was read as HCMV antiviral 0.
Screening Cc1ccc(C(=O)N2c3ccccc3N(Cc3ccccc3)C(=O)C2(C)C)cc1 returned HCV inh 11µM*, Pf growth 96h 7.4µM*, HCMV antiviral -93* and Pf growth 48h 12µM*.
`O=C(NCC(c1ccco1)S(=O)(=O)c1cccs1)c1ccc(C(F)(F)F)cc1` (configuration not stated) gave HCMV antiviral 15.
For COc1cc2c(C(=O)N3CCOCC3)c(CSc3ccccc3)n(C)c2cc1Br the results were HCV inh 10µM*, Pf growth 96h inconclusive, HCMV antiviral -9 and Pf growth 48h -15%.
For C[C@@H]1C=CCCO[C@]12C(=O)N(CC1CC1)c1cccc(Br)c12 the results were HCMV antiviral -11.
COc1ccccc1NC(=O)N(Cc1cccs1)Cc1cc2cc3c(cc2[nH]c1=O)OCO3 was read as HCV inh inconclusive, Pf growth 96h inconclusive, HCMV antiviral 12 and Pf growth 48h inconclusive.
`N#Cc1c(N)n(-c2cccc(C(=O)O)c2)c2nc3ccccc3nc12` gave HCV inh 10%, Pf growth 96h 42%, HCMV antiviral -19 and Pf growth 48h 35%.
COc1ccc(OC)c(NS(=O)(=O)c2ccc(NC(=O)c3ccc(NS(C)(=O)=O)cc3)cc2)c1 was read as HCV inh inconclusive, Pf growth 96h 129%, HCMV antiviral -83* and Pf growth 48h -7%.
For O=C(Nc1cccc(F)c1)c1cccnc1NCCc1ccccc1 the results were HCV inh inconclusive, Pf growth 96h inconclusive, HCMV antiviral 12 and Pf growth 48h -12%.
For O=C(O)c1cccc(N2C(=O)C=CC2=O)c1 the results were HCMV antiviral -17.
Screening Cc1ccc(C(=O)Nc2nc3ccccc3[nH]2)cc1 returned HCV inh 2%, Pf growth 96h -39%, HCMV antiviral -84* and Pf growth 48h -98%.
COc1ccc(S(=O)(=O)NC2CCCC2)cc1Br was read as HCV inh 9%, HCMV antiviral 3 and Pf growth 48h 3%.
Screening Cc1cccc2nc(-c3ccccn3)c(Nc3ccc(F)cc3)n12 returned HCMV antiviral -97*.
For COC(=O)c1sc(NC(=O)c2cc3c(s2)CCCC3)nc1C the results were HCV inh inconclusive, Pf growth 96h -2%, HCMV antiviral -15 and Pf growth 48h 10%.
Screening N#Cc1cccc(NC(=O)C2CCN(S(=O)(=O)c3ccc4c(c3)CCCN4C(=O)C3CCC3)CC2)c1 returned HCMV antiviral -38.
CCOC(=O)C1CCN(c2cc(=O)n(-c3ccccc3Cl)c(=O)[nH]2)CC1 was read as HCV inh 21%, Pf growth 96h 13%, HCMV antiviral -13 and Pf growth 48h 1.9µM*.
`Oc1c(CN2CCCCC2)cc(Br)c2cccnc12` gave HCV inh inconclusive, Pf growth 96h inconclusive, HCMV antiviral -102* and Pf growth 48h 2.6µM*.
For CCCCS(=O)(=O)CC(O)CSc1nc(-c2ccc(C)cc2)cc(-c2ccccc2)c1C#N (configuration not stated) the results were HCMV antiviral 1.
